Measured values: PubChem BioAssay (Tox21)
Records with an inconclusive call do not appear. The source made the active and inactive calls. Unless noted, calls come from the whole dose curve; as a rule, active = well fitted curve in the direction sought with a large enough effect in the repeat runs; inconclusive = weak or mixed curves; inactive = no such curve, though single readings can be large; an effect the other way counts as inactive or inconclusive.

Columns and labels:
[1] = biological target: Thyrotropin receptor (Homo sapiens) (UniProt P16473); assay: qHTS assay to identify small molecule agonists of the thyroid stimulating hormone receptor (TSHR) signaling pathway (AID 1224843; calls by dose curve; note: nearly all actives have a fitted effect of over 45% in size)
Thyrotropin receptor (Homo sapiens), sequence (P16473 whole entry, looked up): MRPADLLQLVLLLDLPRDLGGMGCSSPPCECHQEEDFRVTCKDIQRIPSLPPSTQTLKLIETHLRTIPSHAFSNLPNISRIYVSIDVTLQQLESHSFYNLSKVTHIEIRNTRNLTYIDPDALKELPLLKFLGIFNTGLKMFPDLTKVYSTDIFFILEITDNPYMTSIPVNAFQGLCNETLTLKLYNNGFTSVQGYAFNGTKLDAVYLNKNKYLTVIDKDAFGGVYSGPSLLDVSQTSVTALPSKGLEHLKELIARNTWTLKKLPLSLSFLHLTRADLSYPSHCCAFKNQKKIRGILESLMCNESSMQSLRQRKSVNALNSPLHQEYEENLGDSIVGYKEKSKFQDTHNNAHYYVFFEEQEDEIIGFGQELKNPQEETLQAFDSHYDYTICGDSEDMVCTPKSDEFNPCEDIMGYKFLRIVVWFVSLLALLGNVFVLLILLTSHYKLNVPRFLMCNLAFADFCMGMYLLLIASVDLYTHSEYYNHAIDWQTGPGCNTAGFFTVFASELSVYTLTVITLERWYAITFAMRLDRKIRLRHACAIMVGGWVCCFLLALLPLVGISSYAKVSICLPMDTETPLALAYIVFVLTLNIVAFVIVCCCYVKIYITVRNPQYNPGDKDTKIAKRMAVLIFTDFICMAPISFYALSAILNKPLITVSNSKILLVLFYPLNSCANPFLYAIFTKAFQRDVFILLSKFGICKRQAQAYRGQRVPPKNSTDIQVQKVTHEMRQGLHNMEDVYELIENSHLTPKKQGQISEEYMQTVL
How it was run: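 Cell line HEK293 with TSHR; density 800/well. Exposure 30 min RT. Readout HTRF cAMP (cAMP-d2/anti-cAMP-cryptate), 1 h RT before reading.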

[2] = qHTS assay to identify small molecule agonists of the hypoxia (HIF-1) signaling pathway - cell viability counter screen (AID 1224844; calls by dose curve; note: nearly all actives have a fitted effect of over 50% in size; note: potency is the fitted concentration of half-maximal effect)
How it was run: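 ME-180 HRE-bla cells, 2,000/well, 0.5% dialyzed FBS; 5 hr settle, 17 hr compound at 37C/5% CO2; CCF4-AM reporter read first, then CellTiter-Glo luminescence after 30 min RT.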

[3] = qHTS assay to identify small molecule agonists of the hypoxia (HIF-1) signaling pathway (AID 1224846; active = well fitted activation curve with a large enough effect in the signal ratio in the repeat runs, not every such curve was filed as active; the % refers to the signal ratio)
How it was run: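 Cell line: CellSensor HRE-bla ME-180; 2,000 cells/well; 0.5% dialyzed FBS; 5 h preincubation; DMSO compound pin transfer; 17 h, 37C, 5% CO2; CCF4-AM added; bla FRET signal scored for activation.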

[4] = qHTS assay to identify small molecule agonists of H2AX - cell viability counter screen (AID 1224847; calls by dose curve; note: nearly all actives have a fitted effect of over 30% in size; note: potency is the fitted concentration of half-maximal effect)
How it was run: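 Cytotoxicity counter screen in wild-type CHO-K1 cells: a 3 hr compound treatment at 37C across 15 concentrations, followed by CellTiter-Glo luminescence to gauge viable cells.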

[5] = qHTS assay to identify small molecule antagonists of the estrogen related receptor (ERR) signaling pathway from Tox21 library (AID 1224848); note: nearly all actives have a fitted effect of over 50% in size; note: potency is the fitted concentration of half-maximal effect
How it was run: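 Screening used an ERR reporter line supplied by NTP, exposed for 18 h at 37 C to library compounds delivered in DMSO. Signal was luciferase luminescence developed with ONE-Glo at room temperature for 30 min.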

[6] = qHTS RealTime-Glo MT Cell Viability Assay in HepG2 cells - 24 hour (AID 1224867); note: nearly all actives have a fitted effect of over 50% in size
How it was run: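 Tox21 10K library screened in qHTS format on HepG2 cells carrying RealTime-Glo reagents. Compounds were added after a 5 h preincubation, and the luminescent signal from continuous culture was measured repeatedly during 40 h treatment.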

[7] = qHTS RealTime-Glo MT Cell Viability Assay in HEK293 cells - 32 hour (AID 1224868); note: nearly all actives have a fitted effect of over 50% in size; note: potency is the fitted concentration of half-maximal effect
How it was run: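 Luminescence generated by NanoLuc from substrate produced by living HEK293 cells served as the viability signal. Each value reflects the reading at its stated time point during continuous 40 h compound exposure at 37 C.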

[8] = A CellTox Green Cytotoxicity Assay to monitor cytotoxicity in HEK293 cells - 0 hour (AID 1224869); note: nearly all actives have a fitted effect of over 50% in size; note: potency is the fitted concentration of half-maximal effect
How it was run: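 Nonlytic real-time cytotoxicity: HEK293 + CellTox Green reagent plated, 5 h preincubation, pintool compound addition (23 nL in DMSO), 37 C for 40 h, fluorescence measured at successive time points.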

[9] = qHTS assay to identify small molecule agonists of H2AX (AID 1224845; active = well fitted activation curve with a large enough effect in the signal ratio in the repeat runs, not every such curve was filed as active; the % refers to the signal ratio)
How it was run: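 Wild-type CHO-K1 cells plated overnight, then exposed 3 hr at 37C to compounds at 15 concentrations (0.76% DMSO). Lysed, then HTRF anti-pH2AX(S139)-cryptate/anti-H2AX-d2 detection after 24 hr at room temperature; emissions 665 and 620 nm.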

[10] = qHTS assay to identify small molecule agonists of the estrogen related receptor (ERR) signaling pathway from Tox21 library (AID 1224849; calls by dose curve; note: nearly all actives have a fitted effect of over 15% in size); settings: ERR reporter cell line, ONE-Glo luciferase, 18 h; at 92.4 µM (top of the series) unless noted
How it was run: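 ERR cells, 6 h pre-incubation 37 C/5% CO2; cpd in DMSO pinned; 18 h 37 C; ONE-Glo added, 30 min RT; luminescence read. Agonist mode, qHTS.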
% is set by controls: 0 for no effect and ±100 for the full control effect.

CCCCOc1ccc(N)cc1
inactive: Potency [1] | Potency [2] | outcome [3] | Potency [4] | Potency [5] | outcome [6] | Potency [7] | Potency [8]

Clc1ccccc1-c1nc(-c2ccncc2)no1
inactive: Potency [1] | Potency [2] | Potency [9] | outcome [6] | Potency [8]

CCCCC(CC)COCCC#N (stereo not drawn)
inactive: Potency [1] | Potency [2] | Potency [9] | outcome [6] | Potency [7] | Potency [8]

O=C(O)c1ccc(O)c(O)c1
inactive: Potency [1] | Potency [2] | outcome [3] | Potency [4] | outcome [6] | Potency [7] | Potency [8]

O=C1CCCN1CCO
active: Potency [2] 21.9 µM
inactive: Potency [1] | Potency [9] | Potency [4] | outcome [6] | Potency [7] | Potency [8]

CC1=C(C)C(=O)C(CCCCC#CCCCC#CCO)=C(C)C1=O
inactive: Potency [1] | Potency [2] | outcome [3] | activity change, positive = activation [10] -50.9% [at 42.5 µM] | Potency [8]
active: Potency [4] 49.2 µM | Potency [5] 13.3 µM | Potency [7] 0.674 µM

CCCCCCCCCC(C)C=O (stereo not drawn)
inactive: Potency [1] | Potency [2] | Potency [9] | outcome [6] | Potency [7]
active: Potency [8] 24.5 µM

COc1ccc(/C=C/S(=O)(=O)NC(=O)c2ccc(C)cc2Cl)cc1
inactive: Potency [1] | Potency [2] | Potency [9] | outcome [6] | Potency [7] | Potency [8]

OCC(O)c1ccccc1 (stereo not drawn)
active: Potency [2] 38.9 µM
inactive: Potency [1] | Potency [9] | outcome [6] | Potency [7] | Potency [8]

FC(F)(Cl)C(F)(Cl)Cl
inactive: Potency [1] | Potency [2] | Potency [9] | Potency [4] | outcome [6] | Potency [7] | Potency [8]

Cc1c(Nc2ncccc2C(=O)O)cccc1C(F)(F)F
inactive: Potency [1] | Potency [2] | Potency [9] | Potency [4] | outcome [6] | Potency [7] | Potency [8]

O=C(O)c1ccccc1-n1cc(C(=O)O)c(=O)c2cc(Nc3c(F)cc(F)cc3Cl)c(Cl)cc21
inactive: Potency [1] | Potency [2] | Potency [9] | Potency [4] | outcome [6] | Potency [7] | Potency [8]

C[C@H](CN1CCCC1)C(=O)c1ccc(C(F)(F)F)cc1
inactive: Potency [1] | Potency [2] | Potency [9] | Potency [4] | Potency [8]

CCOC(=O)CC(O)(CC(=O)OCC)C(=O)OCC
inactive: Potency [1] | Potency [2] | Potency [9] | outcome [6] | Potency [8]

NC(=O)c1cc[n+](CC2=C(C(=O)[O-])N3C(=O)[C@@H](NC(=O)Cc4cccs4)[C@H]3SC2)cc1
inactive: Potency [1] | Potency [2] | Potency [9] | Potency [4] | outcome [6] | Potency [7] | Potency [8]

CC(Cc1ccccc1)(NC(=O)CN)c1ccccc1 (stereo not drawn)
inactive: Potency [1] | Potency [2] | Potency [9] | Potency [4] | outcome [6] | Potency [7] | Potency [8]

O=C(O)c1ccncc1
inactive: Potency [1] | Potency [2] | Potency [9] | Potency [4] | outcome [6] | Potency [7] | Potency [8]

O=C(O)c1ccccc1[N+](=O)[O-]
inactive: Potency [1] | Potency [2] | Potency [9] | outcome [6] | Potency [7] | Potency [8]

CO[C@@H]1COCC[C@@H]1N[C@@H]1CC[C@@](C(=O)N2CCc3ncc(C(F)(F)F)cc3C2)(C(C)C)C1
inactive: Potency [1] | Potency [2] | outcome [3] | Potency [4] | outcome [6] | Potency [8]
active: Potency [7] 15.4 µM

CC1(C)CC(O)CC(C)(C)N1[O]
inactive: Potency [1] | Potency [2] | Potency [9] | Potency [4] | outcome [6] | Potency [7] | Potency [8]

O=Cc1ccc([N+](=O)[O-])cc1
inactive: Potency [1] | Potency [2] | Potency [9] | Potency [5] | outcome [6] | Potency [7] | Potency [8]
active: activity change, positive = activation [10] 51.8%

CCN(CC)CC(=O)OCC(=O)[C@@]1(O)CC[C@H]2[C@@H]3CCC4=CC(=O)CC[C@]4(C)[C@H]3[C@@H](O)C[C@@]21C
inactive: Potency [1] | Potency [2] | Potency [9] | Potency [4] | outcome [6] | Potency [7] | Potency [8]

CC(CCl)OC(C)CCl (stereo not drawn)
inactive: Potency [1] | Potency [2] | Potency [9] | Potency [4] | outcome [6] | Potency [7] | Potency [8]

O=C(OC1C[C@H]2CC[C@@H](C1)[N+]21CCCC1)C(O)(c1ccccc1)c1ccccc1 (stereo partly drawn)
inactive: Potency [1] | Potency [2] | Potency [9] | Potency [4] | outcome [6] | Potency [7] | Potency [8]

NC(=O)c1ccccc1
inactive: Potency [1] | Potency [2] | Potency [9] | Potency [4] | outcome [6] | Potency [7] | Potency [8]

Nc1cccc2c(=O)[nH][nH]c(=O)c12
inactive: Potency [1] | Potency [2] | outcome [3] | Potency [4] | activity change, positive = activation [10] -53.6% | outcome [6] | Potency [7] | Potency [8]
active: Potency [5] 48.8 µM

O=C1OC(=O)C2CC=CCC12 (stereo not drawn)
inactive: Potency [1] | Potency [2] | Potency [9] | Potency [4] | outcome [6] | Potency [7] | Potency [8]
